# Measured values from patent US20220289795, “EFFICIENT METHOD FOR PREPARING PPR PROTEIN AND USE OF THE SAME” (EditForce, Inc., published 2022).
# Numbering of substitutions follows the chain as printed.
# What was measured:
# Test in all cases: RPB-ELISA
# Settings in all cases: tags: N-terminal luciferase, C-terminal 6xHis; label: 5'-biotin; ssRNA
# [1] = molecular target: T1, NL_v2_PPR20 (Artificial Sequence)
# T1 chain: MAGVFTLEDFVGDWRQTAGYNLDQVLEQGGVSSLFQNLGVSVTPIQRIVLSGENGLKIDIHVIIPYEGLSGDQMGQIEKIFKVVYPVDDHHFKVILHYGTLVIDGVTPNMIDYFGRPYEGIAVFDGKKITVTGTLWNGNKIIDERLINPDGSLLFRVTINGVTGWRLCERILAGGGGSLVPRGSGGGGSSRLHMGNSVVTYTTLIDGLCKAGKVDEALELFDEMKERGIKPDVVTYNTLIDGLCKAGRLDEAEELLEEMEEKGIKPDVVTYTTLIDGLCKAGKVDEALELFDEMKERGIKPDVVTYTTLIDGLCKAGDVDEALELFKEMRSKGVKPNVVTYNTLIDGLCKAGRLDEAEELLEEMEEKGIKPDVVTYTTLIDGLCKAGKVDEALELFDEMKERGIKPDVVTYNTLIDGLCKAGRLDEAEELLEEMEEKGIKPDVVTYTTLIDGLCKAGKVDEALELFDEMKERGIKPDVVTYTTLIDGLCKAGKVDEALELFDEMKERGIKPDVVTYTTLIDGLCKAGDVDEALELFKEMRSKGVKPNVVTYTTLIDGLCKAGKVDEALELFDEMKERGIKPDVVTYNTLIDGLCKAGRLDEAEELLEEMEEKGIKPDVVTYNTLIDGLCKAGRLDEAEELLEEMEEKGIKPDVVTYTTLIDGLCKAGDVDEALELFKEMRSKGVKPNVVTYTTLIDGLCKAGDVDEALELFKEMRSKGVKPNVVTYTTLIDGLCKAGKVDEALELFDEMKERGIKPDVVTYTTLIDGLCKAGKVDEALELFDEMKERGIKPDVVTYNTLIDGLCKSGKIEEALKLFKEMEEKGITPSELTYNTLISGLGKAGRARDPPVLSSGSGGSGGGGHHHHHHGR
# Summary of the method: (§1)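 5′-biotinylated 30-base RNA probes holding 18-base targets were captured on streptavidin plates, blocked, then bound 30 min at room temperature with E. coli lysate of luciferase-fused PPR protein (1.5×10⁸ LU/μL) in Tris-HCl pH 7.6 buffer. After washing, luminescence minus no-RNA background gave binding power.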
# [2] = molecular target: T2, NL_v2_PPR22 (Artificial Sequence)
# T2 chain: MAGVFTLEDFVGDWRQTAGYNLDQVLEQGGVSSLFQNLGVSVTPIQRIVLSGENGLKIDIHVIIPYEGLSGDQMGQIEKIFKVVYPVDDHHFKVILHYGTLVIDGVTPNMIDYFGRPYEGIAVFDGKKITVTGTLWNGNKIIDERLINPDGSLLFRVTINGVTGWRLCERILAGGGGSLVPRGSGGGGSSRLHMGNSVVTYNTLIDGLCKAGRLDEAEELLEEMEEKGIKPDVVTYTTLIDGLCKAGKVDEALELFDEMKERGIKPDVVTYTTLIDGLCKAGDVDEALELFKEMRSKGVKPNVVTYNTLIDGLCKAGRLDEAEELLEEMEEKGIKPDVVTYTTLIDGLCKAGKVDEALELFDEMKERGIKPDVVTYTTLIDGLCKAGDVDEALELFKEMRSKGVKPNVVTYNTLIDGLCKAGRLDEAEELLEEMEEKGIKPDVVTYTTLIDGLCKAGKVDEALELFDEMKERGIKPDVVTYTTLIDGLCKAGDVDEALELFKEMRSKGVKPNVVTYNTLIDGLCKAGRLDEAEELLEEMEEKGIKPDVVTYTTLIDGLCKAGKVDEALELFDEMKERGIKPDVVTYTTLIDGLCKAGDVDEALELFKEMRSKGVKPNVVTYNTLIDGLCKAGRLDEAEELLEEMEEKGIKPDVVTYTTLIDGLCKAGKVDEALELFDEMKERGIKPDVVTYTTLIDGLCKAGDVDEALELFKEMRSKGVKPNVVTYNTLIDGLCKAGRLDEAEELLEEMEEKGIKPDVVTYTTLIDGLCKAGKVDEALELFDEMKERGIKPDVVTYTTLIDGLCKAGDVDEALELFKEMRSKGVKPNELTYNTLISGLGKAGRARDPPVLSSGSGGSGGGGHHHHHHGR
# Summary of the method: as §1
# [3] = molecular target: T3, NL_v2_PPR16 (Artificial Sequence)
# T3 chain: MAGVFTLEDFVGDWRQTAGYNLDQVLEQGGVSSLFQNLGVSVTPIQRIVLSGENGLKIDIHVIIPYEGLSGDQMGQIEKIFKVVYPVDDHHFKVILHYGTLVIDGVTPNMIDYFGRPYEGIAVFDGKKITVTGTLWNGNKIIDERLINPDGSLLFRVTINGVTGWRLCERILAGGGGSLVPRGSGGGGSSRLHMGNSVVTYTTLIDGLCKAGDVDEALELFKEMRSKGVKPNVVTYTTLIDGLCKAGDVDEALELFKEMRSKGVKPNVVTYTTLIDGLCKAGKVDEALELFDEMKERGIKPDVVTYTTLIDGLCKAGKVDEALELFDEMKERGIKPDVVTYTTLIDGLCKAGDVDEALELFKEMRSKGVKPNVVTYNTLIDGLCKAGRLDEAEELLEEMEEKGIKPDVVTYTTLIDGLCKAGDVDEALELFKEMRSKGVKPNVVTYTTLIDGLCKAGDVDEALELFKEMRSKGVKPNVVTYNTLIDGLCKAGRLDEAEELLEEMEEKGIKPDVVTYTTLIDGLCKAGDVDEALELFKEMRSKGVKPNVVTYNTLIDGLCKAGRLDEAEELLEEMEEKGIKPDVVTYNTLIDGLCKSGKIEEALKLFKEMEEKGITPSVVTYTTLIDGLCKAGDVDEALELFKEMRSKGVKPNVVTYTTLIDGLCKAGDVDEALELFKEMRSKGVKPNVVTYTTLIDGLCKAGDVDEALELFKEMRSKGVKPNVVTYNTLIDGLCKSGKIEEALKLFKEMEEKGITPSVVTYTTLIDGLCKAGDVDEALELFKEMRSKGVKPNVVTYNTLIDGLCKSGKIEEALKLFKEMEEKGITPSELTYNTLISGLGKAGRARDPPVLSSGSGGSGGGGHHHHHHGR
# Summary of the method: as §1
# [4] = molecular target: T4, v3.1_PPR7 (Artificial Sequence)
# T4 chain: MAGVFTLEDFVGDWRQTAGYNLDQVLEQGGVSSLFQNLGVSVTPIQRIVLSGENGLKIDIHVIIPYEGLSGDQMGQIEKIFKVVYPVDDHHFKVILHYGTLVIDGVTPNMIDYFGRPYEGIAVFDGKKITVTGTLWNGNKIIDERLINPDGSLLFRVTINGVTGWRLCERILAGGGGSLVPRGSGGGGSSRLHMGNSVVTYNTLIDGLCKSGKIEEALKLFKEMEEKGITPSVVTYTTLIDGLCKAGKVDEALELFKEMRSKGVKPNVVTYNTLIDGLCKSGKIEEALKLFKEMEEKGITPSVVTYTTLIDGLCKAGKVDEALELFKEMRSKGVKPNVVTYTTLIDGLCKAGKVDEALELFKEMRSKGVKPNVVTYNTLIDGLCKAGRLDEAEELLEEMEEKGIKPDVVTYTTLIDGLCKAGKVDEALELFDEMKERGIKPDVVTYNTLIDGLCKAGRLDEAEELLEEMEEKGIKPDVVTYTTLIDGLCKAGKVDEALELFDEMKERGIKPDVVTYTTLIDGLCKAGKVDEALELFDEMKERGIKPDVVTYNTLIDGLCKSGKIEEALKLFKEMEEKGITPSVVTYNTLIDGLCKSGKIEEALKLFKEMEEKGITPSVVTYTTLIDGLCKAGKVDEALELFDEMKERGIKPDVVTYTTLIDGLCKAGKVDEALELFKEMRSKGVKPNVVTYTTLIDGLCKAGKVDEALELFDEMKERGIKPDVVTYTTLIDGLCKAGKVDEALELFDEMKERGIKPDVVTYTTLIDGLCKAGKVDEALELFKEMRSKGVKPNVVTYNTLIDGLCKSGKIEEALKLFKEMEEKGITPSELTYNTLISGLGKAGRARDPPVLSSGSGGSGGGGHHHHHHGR
# Summary of the method: (§2)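 5′-biotinylated 30-base RNA probes (18-base target) immobilised on streptavidin plates, then bound 30 min at RT by E. coli lysate with luciferase-fused PPR protein (1.5×10⁸ LU/μL) in Tris pH 7.6 buffer. Binding = luminescence minus no-RNA background.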
# [5] = molecular target: T5, v3.1_PPR22 (Artificial Sequence)
# T5 chain: T2 chain with D283K, D388K, D493K, D598K, D703K, D808K
# Summary of the method: as §2
sequence,measurement,setting,value
GUGGGGGUGGUAGGAAAU,binding signal,[1],22.4 log2 luminescence
same,binding signal,[2],21 log2 luminescence
same,binding signal,[3],22.1 log2 luminescence
same,binding signal,[4],24.2 log2 luminescence
same,binding signal,[5],20.8 log2 luminescence
GUCAGAGGGUUCUGGAUU,binding signal,[4],21.3 log2 luminescence
GACUCAGGAAUCGGCUCU,binding signal,[4],21 log2 luminescence
GGUUAGAGAUACAGUGUG,binding signal,[4],23.4 log2 luminescence
GGUGGUGAGGCCCUGGGC,binding signal,[1],21.1 log2 luminescence
same,binding signal,[4],23.8 log2 luminescence
same,binding signal,[5],20.9 log2 luminescence
